Sfp PPTase inh: blocks B. subtilis Sfp PPTase activity | Q9F4F7 | Biochemical Sfp PPTase activity, qHTS | Potency, µM, inactives show largest response in the series, negative = inhibition, actives largely listed as inhibitors | 310,000 tested, 3.5% active | AID 1490;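 note: the enzyme is Sfp with the accession as filed and its product quenches rhodamine fluorescence; potency is the fitted concentration of half-maximal effect; 0% = enzyme reaction without inhibitor and -100% = no enzyme wells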
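Sfp 15 nM + cpd, 15 min RT; start w/ rhodamine-CoA 5 uM, BHQ-2-YbbR 12.5 uM (final); 50 mM Hepes pH 7.6, 10 mM MgCl2, 0.01% NP-40, 0.01% BSA; read 525/598 nm at 0 and 30 min.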
ELG1 repair inh: ELG1-dependent DNA repair inhibition. AID 504467. HEK293T ELG1-luciferase reporter, luminescence, 16 h; DNA damage induced by 5-fluorouridine. 330,000 tested, 2.3% active. Potency, µM (top dose mostly 46.1 µM), for the others: top-dose activity change, negative = inhibition, hits mostly inhibitors; note: potency is the fitted concentration of half-maximal effect; nearly all actives have a fitted effect of over 55% in size
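Step one: seed 2,000 cells per well. Step two: pin-transfer compound or DMSO alongside 5-fluorouridine. Step three: incubate 16 hr, 37 °C, 5% CO2. Step four: add ONE-Glo, wait 30 min, read luminescence.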
Giardia kill: Giardia lamblia killing; 340,000 tested, 0.15% active; activity change, % at 7.66 µM, hits read low; Giardia lamblia trophozoite viability; in the data active = activity change below about -80%; inconclusive = between about -30% and that limit;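 note: parasites exposed to compound for two days anaerobically before the ATP read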
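Compounds were tested on trophozoites seeded at 100 cells/well and held 48 hrs at 37 deg C anaerobically. An ATP-based luminescent kit measured the remaining live cells.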
Coupling enz: inhibits coupling enzyme system, counter-screen for aldolase hits. coupling enzyme system counterscreen, AmpLite Red fluorescence. activity change, negative = inhibition, % at 58.2 µM, hits read low. 290,000 tested, 0.67% active. AID 2472; in the data active = activity change below about -30%
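Final compound at 57.5 uM, incubated 10 min at RT with coupling enzyme reagent (glyceraldehyde-3-phosphate), then 20 min with substrate and AmpLite Red detection. Fluorescence read at 525/598 nm; tests interference with the coupling assay, not aldolase inhibition.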
An asterisk follows results filed as active; ? = inconclusive; . = no result given. The list is not random: actives were taken first. Their share in the collection is about 5.5%. Unless noted, calls come from the whole dose curve; as a rule, active = well fitted curve in the direction sought with a large enough effect; inconclusive = small, poorly fitted or top-dose-only effect, or another doubt; inactive = no such curve, though single readings can be large; an effect the other way counts as inactive or inconclusive. Unless noted, % is set by controls: 0 for no effect and ±100 for the full control effect.

SMILES	Sfp PPTase inh	ELG1 repair inh	Giardia kill	Coupling enz
COc1ccc(O[C@H]2C=C[C@@H](c3ccccc3)O[C@H]2CO/N=C(/C)CCC(=O)OC[C@@H]2O[C@H](c3ccccc3)C=C[C@@H]2Oc2ccc(OC)cc2)cc1	-7%	.	.	-1
O=C(O)CNC(=O)c1ccc(OC(F)F)cc1	27%	3%	4	0
Cc1sc2ncnc(SCc3ccc(C(=O)O)cc3)c2c1C	-5%	0%	-13	20
Cc1ccc(CNC(=O)c2ccc(N3CCC4(CC3)CC(c3cccc(Br)c3)=NO4)c(NC(=O)c3ccco3)c2)cc1	.	-22%	19	.
CC(=O)c1ccc(S(=O)(=O)N2CCN(C(=O)CN3C(=O)NC4(CCCC4)C3=O)CC2)cc1	.	-3%	-13	.
Cc1cc(NCc2ccccn2)n2nc(C)c(-c3ccc(Cl)cc3)c2n1	-8%	26µM*	-9	-3
CN(C)/C=C1/C=C(c2ccccc2)OC1=O	40µM*	?	-23	-1
CSc1ccccc1NC(=O)c1ccc([N+](=O)[O-])cc1	56µM*	-1%	-7	-2
Nc1ncnc(NCc2ccc(F)cc2)c1[N+](=O)[O-]	14%	8.2µM*	11	0
COCc1cc(CN(C)C(=O)c2oc3c(F)cccc3c2C)[nH]n1	12%	15%	-12	-1
Cc1ccccc1C1c2[nH]c3ccccc3c2C[C@H]2C(=O)N(c3ccccc3C(=O)NCCCN3CCOCC3)C(=O)N12 (stereo not given in full)	-3%	?	6	0
C/C=C\C(=O)Nc1cccc(C2=NOC3(C2)C[C@@H](C(N)=O)N(C(=O)c2ccccc2)C3)c1 (stereo not given in full)	8%	10%	-24	4
C=CCN=C1NN=C(c2cc(C)n(CCOC)c2C)CS1	40µM*	?	12	-20
Cc1cc(F)ccc1S(=O)(=O)N1CCCOC1CNC(=O)C(=O)NCCc1c[nH]c2ccccc12 (stereo not given)	28%	18µM*	-14	1
Nc1cc2c(cc1O)CCCC2	4.5µM*	?	-8	-18
COc1ccc(C2C(C(=O)Nc3cc(C)on3)c3ccccc3C(=O)N2C)cc1 (stereo not given)	21%	-8%	-5	5
CCCC[C@@H]1CNCCN1CCc1cc(C(F)(F)F)cc(C(F)(F)F)c1	.	9%	-6	.
Cc1ccc(C)c(NC(=O)CCC(=O)N/N=C/c2cc([N+](=O)[O-])ccc2O)c1	23%	13µM*	-11	2
Cc1ccc(CS(=O)(=O)c2cn(CC(=O)N3CCOCC3)c3ccccc23)cc1	56µM*	?	18	.
COC(=O)c1ccc2c(c1O)C(=O)c1ccccc1C2=O	?	?	?	-44*
COc1cc(/C=N/NC(=O)c2[nH]nc3c2CCc2ccccc2-3)ccc1O	?	?	0	-1
COc1cccc(OC)c1C(=O)Nc1ccc2c(c1)CCCN2S(=O)(=O)c1ccc(C)cc1	11%	0%	24	.
COCCN(C(=O)COC(=O)CSc1ccc2ccccc2c1)c1c(N)n(Cc2ccccc2)c(=O)[nH]c1=O	.	3%	1	.
O=C(Nc1ccc(S(=O)(=O)N2CCN(c3ccccc3)CC2)cc1)c1cccs1	-4%	12µM*	8	-11
O=C(NC(=S)Nc1ccccc1O)c1ccc(-c2ccc(Cl)cc2)o1	16%	-2%	13	1
SMILES	Sfp PPTase inh	ELG1 repair inh	Giardia kill	Coupling enz
CCC(C)(C)n1nnnc1CN1CCN(C(c2ccccc2)c2ccccc2)CC1	-6%	21µM*	0	2
CCCCCCCCCCCCCCCC[n+]1ccc(C(N)=O)cc1	?	5%	17	0
CC(=O)c1ccc(N2CCN(C(=O)C3CCCN(c4ncnc5c4nc4n5CCCCC4)C3)CC2)cc1 (stereo not given)	2%	2.3µM*	1	0
COc1ccc(NC(=O)CSc2nnnn2-c2ccccc2F)cc1	20%	14%	-9	-1
Cn1nc(C(F)(F)F)c(/C=N/OC(=O)c2ccccc2Cl)c1SCc1ccccc1Cl	13%	13µM*	3	-5
CCN(c1ccccc1)S(=O)(=O)c1ccc(C(=O)NC2CCN(Cc3ccccc3)CC2)cc1	.	?	5	.
CCNc1nc2[nH]c(=O)c3c(c2s1)OC(N)=C(C#N)C3c1ccc(C)cc1 (stereo not given)	45µM*	24%	-8	-12
N#CC1=C(SCC(=O)NC2CCCCC2)NC(=O)CC1c1ccco1 (stereo not given)	?	-14%	9	2
CN(C)c1ccc(/C=N/NC(=O)C(=O)/C=C2\NC3(CCCC3)Cc3ccccc32)cc1	-9%	12µM*	14	1
COc1ccccc1N1C(=O)C(Cl)=C(Nc2ccccc2O)C1=O	40µM*	-4%	-13	-3
CN1C(=O)/C(=C/c2ccc3c(c2)OCO3)N=C1c1ccccc1	-7%	-5%	-11	1
Nc1ccc(N2CCN(c3ccc(F)cc3)CC2)cc1	-3%	6.5µM*	7	0
O=c1/c(=C\c2ccc3c(c2)OCO3)sc2n1CCCN=2	7%	?	-3	-2
CC(=N)c1c(O)c2ccccc2oc1=O	5%	?	-6	2
N#CCSc1nc2ccccc2c2nc3ccccc3n12	-5%	21µM*	-20	5
CC(=O)OCOC(=O)CN(CC(=O)OCOC(C)=O)c1ccccc1OCCOc1ccccc1N(CC(=O)OCOC(C)=O)CC(=O)OCOC(C)=O	89µM*	.	.	.
CC(C)(C)OC(=O)N1CCC(C(=O)Nc2ccc(C(=O)NC3CC3)cc2)CC1	.	.	11	.
O=C(Nc1ccc(-c2nc3ncccc3o2)cc1)c1ccc([N+](=O)[O-])o1	-8%	9%	-94*	-1
CCN1CCC(O)(C(C(=O)OC)c2ccccc2)CC1 (stereo not given)	.	.	25	.
CCOC(=O)C1CCCN(C(=O)c2ccc(Cl)c(S(=O)(=O)N3CCCCCC3)c2)C1 (stereo not given)	-21%	10µM*	0	6
O=C(c1ccccc1)c1ccc(Sc2ccc([N+](=O)[O-])cc2)cc1	8%	12µM*	-26	-2
COc1c(O)cc(O)cc1O	4%	.	.	1
COc1cc(Nc2nc3c(N)cc(C(F)(F)F)cc3nc2-c2ccccc2)cc(OC)c1OC	.	.	8	.
CCN(CC)c1ccc(N=Cc2ccccc2[N+](=O)[O-])cc1	50µM*	-3%	-8	-19
O=C(Cc1ccc(NC(=O)C2CCCN(C(=O)C3CCC3)C2)cc1)Nc1ccc(C(=O)N2CCOCC2)cc1 (stereo not given)	.	.	-9	.
SMILES	Sfp PPTase inh	ELG1 repair inh	Giardia kill	Coupling enz
CC1CCN(S(=O)(=O)c2cc(C(=O)N3CCN(c4ncccn4)CC3)ccc2Br)CC1	2%	18µM*	-8	1
O=C(COc1ccccc1)Nc1nc(-c2ccncc2)cs1	50µM*	-6%	-1	.
S=C(Nc1ccc(Cl)c(Cl)c1)NC1CCCCC1	11%	?	22	-3
COc1cc(NC(=O)C2=C(N3CCOCC3)/C(=C\c3ccc(Cl)cc3Cl)CC2)cc(OC)c1OC	-1%	21µM*	-6	-2
Cc1cc(C(=O)N/N=C/c2cc(Cl)cc([N+](=O)[O-])c2O)n[nH]1	12%	13µM*	6	7
O=C(CCc1ccc(S(=O)(=O)N2CCOCC2)cc1)Nc1nc(COc2ccccc2)cs1	0%	21µM*	-3	-1
COc1ccc(NC(=O)c2cccc3c2C(=O)c2ccc(-c4cnc(OC)nc4)cc2S3(=O)=O)cc1	.	5%	-9	.
O=c1c2ccccc2sn1-c1ccc(Cl)c(S(=O)(=O)N2CCOCC2)c1	.	.	-6	.

Compound activity: PubChem BioAssay, National Center for Advancing Translational Sciences (NCATS)
